{"source": "PubChem BioAssay (NCATS)", "note": "Results filed as inconclusive are left out. A number with no mark means an inactive call. Activity calls are given as the source filed them. Calls come from the whole dose curve; as a rule, active = well fitted inhibition curve with a large enough effect; inconclusive = small, poorly fitted or top-dose-only effect; inactive = flat fitted curve, though single readings scatter. Potency is the fitted concentration of half-maximal effect."}
{"target": "Glutathione peroxidase 1 (Homo sapiens) (UniProt P07203)", "sequence (P07203 whole entry, looked up)": "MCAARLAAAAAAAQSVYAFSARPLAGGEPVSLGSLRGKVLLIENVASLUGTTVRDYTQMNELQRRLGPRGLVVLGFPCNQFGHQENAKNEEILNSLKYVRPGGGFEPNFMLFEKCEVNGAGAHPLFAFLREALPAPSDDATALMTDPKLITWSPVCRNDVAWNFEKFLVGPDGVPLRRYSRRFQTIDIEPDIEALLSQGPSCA", "assay": "Primary qHTS Assay for Inhibitors of Recombinant Selenoprotein Glutathione Peroxidase 1 (GPX1) (AID 1845191); note: nearly all actives have a fitted effect of over 65% in size", "conditions": "recombinant GPX1, GR-coupled NADPH fluorescence, 15 min; series mostly up to 48.8 µM; activity, negative = inhibition: at the top concentration", "from_the_text": "Assay Provider: Elias S.J. Arner MD PhD.\nDepartment of Medical Biochemistry and Biophysics\nKarolinska Institutet, Solna, Stockholm, Sweden\nSelenoprotein glutathione peroxidases (GPX), like the ubiquitously expressed GPX1 and the ferroptosis modulator GPX4, enact their antioxidant activities by reducing hydroperoxides using glutathione. […] GPX1 and GPX4 inhibitors have thus shown promise as anti-cancer agents. Existing inhibitors are often promiscuous, or modulate GPX activity only indirectly, so novel direct inhibitors identified through screening against GPX1 and GPX4 could be valuable. Here, we developed optimized glutathione reductase (GR)-coupled GPX assays for the biochemical high-throughput screen (HTS) of almost 12,000 compounds with known mechanisms of action. Initial hits were triaged using a GR counter-screen, assessed for isoform specificity using a separate GPX2 assay, and were assessed for general selenocysteine-targeting activity using a thioredoxin reductase (TXNRD1) assay. With this suite of assays, we identified novel GPX1/GPX2- and GPX4-specific inhibitors and can here present a validated pipeline for future discovery research for selenoprotein-targeting agents.\nSEQUENCE No. (e.g., 1, 2, 3, etc.); […] (e.g., Cells, Incubation, Reagent, etc.); VALUE; DESCRIPTION.\n1; Reagent 1; 3 uL; GPx1 enzyme or no enzyme control in 1536-well, black, solid Greiner assay plate.\n2; Compound; 25 nL; Kalypsis pin tool (Wako USA) equipped with a 1536-well pin head.\n3; Incubation; 30 min; room temperature.\n4; Reagent 2; 1 uL; 10 nM GPX1, 1 mM GSH, 0.5 mM CHP, 0.5 mM NADPH, 100 nM GR, 0.01% BSA substrate\n5; Detection; Fluorescence; ViewLux microplate reader, excitation 340 nm and emission 450 nm.\n6; Incubation; 15 min; room temperature.\n7; Detection; Fluorescence; ViewLux microplate reader, excitation 340 nm and emission 450 nm.\nNOTES (numbers refer to Sequence numbers above)\n1. 3 uL of 16.66 nM GPX1 and 0.016% BSA in assay buffer (50 mM Tris-HCl, 2 mM EDTA (pH 7.5), 150 mM NaCl) was added to columns 3-48 of 1536-well assay plates using a BioRAPTR Flying Reagent Dispenser (Let's Go Robotics (LGR), Carlsbad, CA). A no-enzyme control (0.01% BSA in TES assay buffer) was added to columns 1-2.\n2. 25 nL of test compounds and DMSO controls were added to each well with a pin tool (Kalypsys).\n3. The assay plates were incubated for 30 minutes at room temperature.\n4. 1 uL of master mix (500 nM glutathione reductase (GR), 5 mM reduced glutathione (GSH), 2.5 mM NADPH in assay buffer) was added. 1 uL of cumene hydroperoxide (CHP) ([2.5 mM] in 50% EtOH) was then added within 5 minutes to initiate the reaction. Final concentrations were: 10 nM GPX1, 1 mM GSH, 0.5 mM CHP, 0.5 mM NADPH, 100 nM GR, 0.01% BSA.\n5. Initial fluorescence readout (t=0) at 340/450 nm was measured using a ViewLux multimodal detector (PerkinElmer, Waltham, MA).\n7. Endpoint fluorescence readout (t=15) at 340/450 nm was measured 15 min after room temperature incubation."}
{"smiles": "O=C(C1=CCN2c3c(cccc31)OC[C@H]2CN1CCOCC1)c1cccc2ccccc12", "outcome": "inactive"}
{"smiles": "Cc1c(C(=O)NCCCO)cnn1-c1nc(-c2cccc(C(F)(F)F)c2)cs1", "outcome": "inactive"}
{"smiles": "CC1CCC(n2c3cnccc3c3cnc(Nc4ccc5c(n4)CCN(C(=O)CO)C5)nc32)CC1", "note": "(stereo not given)", "Potency": "inactive"}
{"smiles": "CN1CCN(CCC=C2c3ccccc3Sc3ccc(S(=O)(=O)N(C)C)cc32)CC1", "activity, negative = inhibition": "-36.3%"}
{"smiles": "CCCCCCCCCCCCCCCCOCCCOP(=O)(O)COC(CO)Cn1ccc(N)nc1=O", "note": "(stereo not given)", "outcome": "inactive"}
{"smiles": "CCOc1nc2cccc(C(=O)OC(C)OC(=O)OC3CCCCC3)c2n1Cc1ccc(-c2ccccc2-c2nn[nH]n2)cc1", "note": "(stereo not given)", "activity, negative = inhibition": "-0.508%"}
{"smiles": "N[C@@H](C(=O)N[C@@H]1C(=O)N2C(C(=O)O)=C(CSc3cn[nH]n3)CS[C@H]12)c1ccc(O)cc1", "Potency": "18 µM (active)"}
{"smiles": "CNc1nc(-c2ccc3c(N)n[nH]c3c2)cc(N2CC(C(=O)NC3CCCCC3)CCC2C)n1", "note": "(stereo not given)", "activity, negative = inhibition": "-7.21%"}
{"smiles": "C[N+]1(C)[C@@H]2CC[C@H]1CC(OC(=O)C(O)c1ccccc1)C2", "note": "(stereo not given in full)", "activity, negative = inhibition": "-8.29%"}
{"smiles": "C=C1[C@@H](C2=CC(=O)OC2)CC[C@@]2(O)[C@@H]1CC1[C@H]2CC[C@@H]2C[C@@H](O[C@H]3O[C@@H](C)[C@@H](O[C@@H]4O[C@H](CO[C@@H]5O[C@H](CO)[C@@H](O)[C@H](O)[C@H]5O)[C@@H](O)[C@H](O)[C@H]4O)[C@H](OC)[C@H]3O)CC[C@]12C", "note": "(stereo not given in full)", "activity, negative = inhibition": "-8.65% [at 15.3 µM]"}
{"smiles": "CC(=O)N1CCN([C@H]2CCN(C(=O)N(C)[C@H](C)c3cc(C(F)(F)F)cc(C(F)(F)F)c3)[C@@H](c3ccc(F)cc3C)C2)CC1", "outcome": "inactive"}
{"smiles": "CC(C)N(CCCNC(=O)Nc1ccc(C(C)(C)C)cc1)C[C@H]1O[C@@H](n2cc(Br)c3c(N)ncnc32)[C@H](O)[C@@H]1O", "Potency": "inactive"}
{"smiles": "CCC(=O)Nc1cccc(Oc2nc(Nc3ccc(N4CCN(C)CC4)cc3OC)ncc2Cl)c1", "Potency": "inactive"}
{"smiles": "O=C(c1ccc(F)c(F)c1Nc1ccc(I)cc1F)N1CC(O)([C@@H]2CCCCN2)C1", "Potency": "inactive"}
{"smiles": "C/C=C(/COC(=O)/C(C)=C/C)C(=O)OC/C=C/c1ccc(OC)cc1", "outcome": "inactive [at 27.7 µM]"}
{"smiles": "N#C[C@@H]1C[C@@H]2C[C@@H]2N1C(=O)[C@@H](N)C12CC3CC(CC(O)(C3)C1)C2", "outcome": "inactive"}
{"smiles": "C[C@@H](Oc1cc(-n2cnc3ccc(OC4CCN(C)CC4)cc32)sc1C(N)=O)c1ccccc1Cl", "outcome": "inactive"}
{"smiles": "C=CC(C)(C)c1[nH]c2ccccc2c1C1=C(O)C(=O)C(c2c[nH]c3c(CC=C(C)C)cccc23)=C(O)C1=O", "activity, negative = inhibition": "2.11%"}
{"smiles": "O=C1OC(/C=C/c2ccccc2)=NC/1=C\\c1cccnc1", "activity, negative = inhibition": "1.22%"}
{"smiles": "COc1ccccc1-c1cc(Nc2cccc(CS(N)(=O)=O)c2)ncn1", "activity, negative = inhibition": "-8.75%"}
{"smiles": "O=[N+]([O-])c1ccc(-[n+]2nc(-c3ccccc3)nn2-c2ccc(I)cc2)cc1", "outcome": "inactive"}
{"smiles": "C=C1C(=O)O[C@@H]2[C@H]1[C@H](O)C[C@]1(C)[C@@H](O)CC=C(C)[C@@H]21", "outcome": "inactive"}
{"smiles": "Cc1cc2nc(NCCCO)n(CC(=O)c3cc(C(C)(C)C)c(O)c(C(C)(C)C)c3)c2cc1C", "activity, negative = inhibition": "-24.1%"}
{"smiles": "O=C1c2c(O[C@@H]3O[C@H](CO)[C@@H](O)[C@H](O)[C@H]3O)cc(O)cc2OC1(O)Cc1ccc(O)cc1", "note": "(stereo not given in full)", "activity, negative = inhibition": "-2.58% [at 27.7 µM]"}
{"smiles": "CNC(=O)c1cccc2cc(Oc3ccnc4cc(OCC5(N)CC5)c(OC)cc34)ccc12", "activity, negative = inhibition": "-3.28%"}
{"smiles": "CN(C)Cc1cccc(N=C(c2ccccc2)c2c(O)[nH]c3cc(C(N)=O)ccc23)c1", "activity, negative = inhibition": "-3.26%"}
{"smiles": "O=C(/C=C/c1nc2ccccc2[nH]1)c1c(-c2ccccc2)c2cc(Cl)ccc2[nH]c1=O", "activity, negative = inhibition": "-0.295%"}
{"smiles": "CC(=O)Nc1ccc(C(=O)NC(C)(C)C)cc1", "activity, negative = inhibition": "-2.25%"}
{"smiles": "Nc1ncnc2c1ncn2[C@@H]1O[C@H](CO)C[C@H]1O", "Potency": "inactive"}
{"smiles": "CO[C@@H]1[C@@H](O[C@H]2O[C@@H](C)[C@H](O[C@@H]3C[C@](C)(O)[C@H](O)[C@@H](C)O3)[C@@H](N(C)C)[C@@H]2O)[C@@H](CC=O)C[C@@H](C)[C@@H](O[C@H]2CC[C@H](N(C)C)[C@H](C)O2)/C=C/C=C/C[C@@H](C)OC(=O)C[C@H]1O", "activity, negative = inhibition": "-7.39%"}
{"smiles": "C[C@@H](O[C@H]1OCCN(Cc2n[nH]nc2CN(C)C)[C@H]1c1ccc(F)cc1)c1cc(C(F)(F)F)cc(C(F)(F)F)c1", "activity, negative = inhibition": "2.93%"}
{"smiles": "Cc1ccc(Cl)cc1NC(=O)c1nc[nH]c1C(=O)Nc1nc2ccccc2[nH]1", "activity, negative = inhibition": "-4.34%"}
{"smiles": "CCN(CC)Cc1cccc(/C=C/c2nc3ccc(F)cc3c(=O)n2-c2ccccc2Cl)n1", "activity, negative = inhibition": "-8.32%"}
{"smiles": "Cc1ccc(NS(=O)(=O)c2cc3c(cc2N[C@@H](C)CO)NC(=O)CC3)cc1Cl", "activity, negative = inhibition": "3.69%"}
{"smiles": "CCCCCCCCCCCCC/C=C/[C@@H](O)[C@H](CO)N(C)C", "outcome": "inactive"}
{"smiles": "CN(C)c1ccc(Nc2c3ccc(NC(=O)CCN4CCCC4)cc3nc3cc(NC(=O)CCN4CCCC4)ccc23)cc1", "activity, negative = inhibition": "-28%"}
{"smiles": "CC/C(=C(\\c1ccc(O)cc1)c1ccc(OCCNC)cc1)c1ccccc1", "outcome": "inactive"}
{"smiles": "O=C1CCCC2=C1C1(CCSCC1)N=C(Nc1nc3ccccc3o1)N2", "activity, negative = inhibition": "-8.9%"}
{"smiles": "NS(=O)(=O)c1ccc(N=Nc2c(O)[nH]c3ccc(Br)cc23)cc1", "outcome": "inactive"}
{"smiles": "CN(C)CC(=O)N1CCC[C@@H](n2nc(-c3ccc(Oc4ccccc4)cc3)c3c(N)ncnc32)C1", "activity, negative = inhibition": "-31%"}
